# Results taken from PubChem BioAssay (NCATS).
# Results filed as inconclusive are left out. Entries that show only a call come without a potency. Active and inactive are the calls of the source. The call rests on the fitted dose curve; in most records, active means well fitted curve in the direction sought with a large enough effect; inconclusive means small, poorly fitted or top-dose-only effect, or another doubt; inactive means no such curve, though single readings can be large; an effect the other way counts as inactive or inconclusive.
# Key:
# 7G8 = assay: qHTS profiling for inhibitors of Plasmodium falciparum proliferation (AID 504749); further: nearly all actives have a fitted effect of over 60% in size; conditions: P. falciparum in erythrocytes, SYBR Green DNA, 72 h; series mostly up to 28.7 µM
# Outline: (§1)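 Quantitative HTS: compounds pinned into medium, infected erythrocytes added (0.3% parasitemia, 2.5% hematocrit), 72 h culture at 37 C under 5% CO2. Saponin/Triton lysis with SYBR Green I, overnight RT, then fluorescence read.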
# ATS95 = assay: as above; conditions: P. falciparum in erythrocytes, SYBR Green DNA, 72 h; series mostly up to 28.7 µM
# Outline: as §1
# CP260 = assay: as above; conditions: P. falciparum in erythrocytes, SYBR Green DNA, 72 h; series mostly up to 28.7 µM
# Outline: as §1
# CP266 = assay: as above; conditions: P. falciparum in erythrocytes, SYBR Green DNA, 72 h; series mostly up to 28.7 µM
# Outline: as §1
# CP291 = assay: as above; conditions: P. falciparum in erythrocytes, SYBR Green DNA, 72 h; series mostly up to 28.7 µM
# Outline: as §1
# CP297 = assay: as above; conditions: P. falciparum in erythrocytes, SYBR Green DNA, 72 h; series mostly up to 28.7 µM
# Outline: as §1
# CP335 = assay: as above; conditions: P. falciparum in erythrocytes, SYBR Green DNA, 72 h; series mostly up to 28.7 µM
# Outline: as §1
# DIV14 = assay: as above; conditions: P. falciparum in erythrocytes, SYBR Green DNA, 72 h; series mostly up to 28.7 µM
# Outline: as §1
# DIV17 = assay: as above; conditions: P. falciparum in erythrocytes, SYBR Green DNA, 72 h; series mostly up to 28.7 µM
# Outline: as §1
# GB4 = assay: as above; conditions: P. falciparum in erythrocytes, SYBR Green DNA, 72 h; series mostly up to 28.7 µM
# Outline: as §1
# ICS = assay: as above; conditions: P. falciparum in erythrocytes, SYBR Green DNA, 72 h; series mostly up to 28.7 µM
# Outline: as §1
# P93_24 = assay: as above; conditions: P. falciparum in erythrocytes, SYBR Green DNA, 72 h; series mostly up to 28.7 µM
# Outline: as §1
# PC26 = assay: as above; conditions: P. falciparum in erythrocytes, SYBR Green DNA, 72 h; series mostly up to 28.7 µM
# Outline: as §1
# [1] = S16 Schwann cell PMP22 intronic element firefly luciferase assay (AID 624032); further: nearly all actives have a fitted effect of over 30% in size
# Outline: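 Rat S16 Schwann cells stably carrying a PMP22 intronic element-driven Fluc reporter were seeded overnight, then exposed to compounds for 24 h at 37 °C. Luminescence was normalized to PTC124 (positive control) and DMSO (0% activity).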
# CP203 = assay: qHTS profiling for inhibitors of Plasmodium falciparum proliferation (AID 504749); further: nearly all actives have a fitted effect of over 60% in size; conditions: P. falciparum in erythrocytes, SYBR Green DNA, 72 h; series mostly up to 28.7 µM
# Outline: as §1
# CP215 = assay: as above; conditions: P. falciparum in erythrocytes, SYBR Green DNA, 72 h; series mostly up to 28.7 µM
# Outline: as §1
# CP247 = assay: as above; conditions: P. falciparum in erythrocytes, SYBR Green DNA, 72 h; series mostly up to 28.7 µM
# Outline: as §1
# CP268 = assay: as above; conditions: P. falciparum in erythrocytes, SYBR Green DNA, 72 h; series mostly up to 28.7 µM
# Outline: as §1
# CP325 = assay: as above; conditions: P. falciparum in erythrocytes, SYBR Green DNA, 72 h; series mostly up to 28.7 µM
# Outline: as §1
# PC49 = assay: as above; conditions: P. falciparum in erythrocytes, SYBR Green DNA, 72 h; series mostly up to 28.7 µM
# Outline: as §1
# Potency means the concentration at half of the fitted maximal effect.
SMILES,Potency (7G8),Potency (ATS95),Potency (CP260),Potency (CP266),Potency (CP291),Potency (CP297),Potency (CP335),Potency (DIV14),Potency (DIV17),Potency (GB4),Potency (ICS),Potency (P93_24),Potency (PC26),Potency [1],Potency (CP203),Potency (CP215),Potency (CP247),Potency (CP268),Potency (CP325),Potency (PC49)
C[C@]12CC[C@@H]3c4ccc(O)cc4C[C@@H](CCCCCCCCCS(=O)CCCC(F)(F)C(F)(F)F)C3[C@@H]1CC[C@@H]2O (some centres undefined),1.78 µM (active),8.91 µM (active),8.91 µM (active),inactive,12 µM (active),4.26 µM (active),13.5 µM (active),3.01 µM (active),4.78 µM (active),9.53 µM (active),2 µM (active),2.24 µM (active),3.38 µM (active),–,–,–,–,–,–,–
CC(=O)O[C@]1(C(C)=O)CCC2C3CCC4=CC(=O)CCC4(C)C3(F)C(O)CC21C (some centres undefined),–,inactive,inactive,inactive,inactive,inactive,inactive,inactive,inactive,inactive,–,inactive,inactive,inactive,inactive,inactive,inactive,inactive,inactive,inactive
C#C[C@@]1(O)CC[C@@H]2[C@H]3CCC4=C/C(=N\O)CC[C@H]4[C@@H]3CC[C@]21CC,–,inactive,inactive,inactive,inactive,inactive,inactive,inactive,inactive,–,–,inactive,inactive,–,inactive,inactive,inactive,inactive,inactive,inactive
C=C(CC[C@@H](C)[C@H]1CCC2[C@]1(C)CC[C@]13C[C@@]14CCC(OC(=O)/C=C/c1ccc(O)c(OC)c1)C(C)(C)[C@@H]4CC[C@@]23C)C(C)C (some centres undefined),–,inactive,inactive,inactive,inactive,inactive,inactive,inactive,inactive,inactive,inactive,inactive,inactive,inactive,inactive,inactive,inactive,inactive,inactive,inactive
C[C@]12CC[C@@H]3c4ccc(O)cc4CC[C@H]3[C@@H]1CCC2OC(=O)CCC1CCCC1 (some centres undefined),10 µM (active),inactive,inactive,inactive,inactive,inactive,–,inactive,inactive,inactive,12.6 µM (active),–,inactive,–,inactive,inactive,inactive,inactive,inactive,inactive
OC[C@@H](O)C(O[C@@H]1O[C@@H](CO)[C@H](O)[C@H](O)[C@H]1O)[C@H](O)[C@@H](O)CO (some centres undefined),inactive,inactive,inactive,inactive,inactive,inactive,inactive,inactive,inactive,inactive,inactive,inactive,inactive,inactive,inactive,inactive,inactive,inactive,inactive,inactive
COC(=O)C1C2CC3c4[nH]c5cc(OC)ccc5c4CCN3CC2CC(OC)C1OC (centres undefined),–,inactive,inactive,inactive,inactive,inactive,inactive,–,–,inactive,inactive,inactive,inactive,inactive,inactive,inactive,inactive,inactive,inactive,inactive
Clc1ccc(CS[C@@H](Cn2ccnc2)c2ccc(Cl)cc2Cl)cc1,0.562 µM (active),3.55 µM (active),–,–,5.73 µM (active),3.22 µM (active),1.28 µM (active),5.1 µM (active),5.1 µM (active),3.61 µM (active),0.891 µM (active),1.26 µM (active),–,inactive,4.55 µM (active),–,–,–,–,–
N#C/C(=C1/SCC(c2ccccc2Cl)S1)n1ccnc1 (centres undefined),10 µM (active),–,inactive,–,inactive,–,inactive,–,inactive,–,–,–,–,11.4 µM (active),inactive,–,inactive,inactive,inactive,inactive
CC(=O)CC(c1ccccc1)C1C(=O)Oc2ccccc2C1=O (centres undefined),inactive,–,inactive,inactive,inactive,inactive,inactive,inactive,inactive,inactive,inactive,inactive,inactive,inactive,inactive,inactive,inactive,inactive,inactive,inactive
CC(CN1CC(=O)NC(=O)C1)N1CC(=O)NC(=O)C1 (centres undefined),inactive,inactive,inactive,inactive,inactive,inactive,inactive,inactive,inactive,inactive,inactive,inactive,inactive,18.1 µM (active),inactive,–,inactive,inactive,inactive,inactive
C[C@@H]1CC2C3CCC4=CC(=O)C=C[C@]4(C)[C@@]3(F)[C@@H](O)C[C@]2(C)[C@@]1(O)C(=O)COC(=O)c1cccc(S(=O)(=O)O)c1 (some centres undefined),–,inactive,inactive,inactive,inactive,inactive,inactive,inactive,inactive,inactive,inactive,inactive,inactive,inactive,inactive,inactive,inactive,inactive,inactive,inactive
COc1cc(/C=C2\CCC/C(=C\c3ccc(O)c(OC)c3)C2=O)ccc1O,2 µM (active),10 µM (active),12.6 µM (active),–,–,13.5 µM (active),12 µM (active),6.75 µM (active),9.53 µM (active),12 µM (active),3.16 µM (active),12.6 µM (active),10.7 µM (active),–,–,15.1 µM (active),8.91 µM (active),–,–,11.2 µM (active)
